According to ChEMBL document CHEMBL1961873, “Compounds: GSK PKIS; Assays: Nanosyn kinase panel” (2012):

Assays:
[1] = target: T1, Serine/threonine-protein kinase TBK1 (Homo sapiens) (UniProt Q9UHD2); details: at 1 µM;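 also: values are mean inhibition of TBK1, screened as part of the GSK published kinase inhibitor set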
T1 sequence (whole entry): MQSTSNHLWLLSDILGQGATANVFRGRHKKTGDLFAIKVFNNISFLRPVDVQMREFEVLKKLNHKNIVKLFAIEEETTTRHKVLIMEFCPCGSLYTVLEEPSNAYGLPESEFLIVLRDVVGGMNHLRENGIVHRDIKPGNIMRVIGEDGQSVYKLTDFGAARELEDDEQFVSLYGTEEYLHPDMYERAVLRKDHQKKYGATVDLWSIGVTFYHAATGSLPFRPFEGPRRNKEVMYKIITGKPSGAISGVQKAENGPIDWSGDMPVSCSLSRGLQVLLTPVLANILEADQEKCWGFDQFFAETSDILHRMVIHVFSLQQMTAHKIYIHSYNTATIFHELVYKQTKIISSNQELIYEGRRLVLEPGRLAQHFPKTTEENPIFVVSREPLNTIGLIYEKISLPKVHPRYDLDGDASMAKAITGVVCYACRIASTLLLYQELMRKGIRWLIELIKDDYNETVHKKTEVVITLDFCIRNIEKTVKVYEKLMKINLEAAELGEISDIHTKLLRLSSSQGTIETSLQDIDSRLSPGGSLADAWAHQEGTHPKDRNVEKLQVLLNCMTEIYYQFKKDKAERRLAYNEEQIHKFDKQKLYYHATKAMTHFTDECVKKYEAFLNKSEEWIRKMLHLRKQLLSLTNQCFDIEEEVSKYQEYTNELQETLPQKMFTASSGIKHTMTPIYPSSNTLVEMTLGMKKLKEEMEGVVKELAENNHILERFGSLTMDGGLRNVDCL

[2] = target: T2, Testis-specific serine/threonine-protein kinase 1 (Homo sapiens) (UniProt Q9BXA7); details: at 0.1 µM
T2 sequence (whole entry): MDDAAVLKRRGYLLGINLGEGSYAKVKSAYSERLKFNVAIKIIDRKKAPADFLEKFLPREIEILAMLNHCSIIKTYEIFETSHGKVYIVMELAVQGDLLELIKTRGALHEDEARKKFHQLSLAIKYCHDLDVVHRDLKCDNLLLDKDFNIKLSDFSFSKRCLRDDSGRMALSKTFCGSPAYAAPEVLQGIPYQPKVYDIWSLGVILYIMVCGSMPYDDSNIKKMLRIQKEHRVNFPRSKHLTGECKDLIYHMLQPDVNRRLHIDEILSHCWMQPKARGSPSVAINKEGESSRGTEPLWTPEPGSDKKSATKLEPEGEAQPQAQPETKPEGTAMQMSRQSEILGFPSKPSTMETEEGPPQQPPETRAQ

[3] = target: T2, Testis-specific serine/threonine-protein kinase 1 (Homo sapiens); details: at 1 µM
[4] = target: T3, Testis-specific serine/threonine-protein kinase 2 (Homo sapiens) (UniProt Q96PF2); details: at 0.1 µM
T3 sequence (whole entry): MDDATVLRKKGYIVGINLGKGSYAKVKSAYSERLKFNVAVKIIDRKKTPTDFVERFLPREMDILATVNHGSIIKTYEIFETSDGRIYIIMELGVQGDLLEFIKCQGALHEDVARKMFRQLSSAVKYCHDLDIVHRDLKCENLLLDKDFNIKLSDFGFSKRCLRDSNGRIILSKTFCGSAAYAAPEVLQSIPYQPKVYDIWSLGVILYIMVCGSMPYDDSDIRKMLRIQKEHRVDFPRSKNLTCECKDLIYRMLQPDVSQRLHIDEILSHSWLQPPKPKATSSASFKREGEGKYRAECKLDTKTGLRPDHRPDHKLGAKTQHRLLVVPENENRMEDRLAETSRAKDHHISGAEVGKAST

[5] = target: T3, Testis-specific serine/threonine-protein kinase 2 (Homo sapiens); details: at 1 µM
[6] = target: Casein kinase I isoform alpha (Homo sapiens) (UniProt P48729); details: at 0.1 µM
[7] = target: Casein kinase I isoform alpha (Homo sapiens) (UniProt P48729); details: at 1 µM
[8] = target: Casein kinase I isoform gamma-1 (Homo sapiens) (UniProt Q9HCP0); details: at 0.1 µM
[9] = target: Casein kinase I isoform gamma-1 (Homo sapiens) (UniProt Q9HCP0); details: at 1 µM
[10] = target: Casein kinase I isoform gamma-2 (Homo sapiens) (UniProt P78368); details: at 0.1 µM
[11] = target: Casein kinase I isoform gamma-2 (Homo sapiens) (UniProt P78368); details: at 1 µM
[12] = target: Casein kinase I isoform gamma-3 (Homo sapiens) (UniProt Q9Y6M4); details: at 0.1 µM
[13] = target: Casein kinase I isoform gamma-3 (Homo sapiens) (UniProt Q9Y6M4); details: at 1 µM
[14] = target: Cyclin-dependent kinase 1 (Homo sapiens) (UniProt P06493); details: at 0.1 µM
[15] = target: Cyclin-dependent kinase 1 (Homo sapiens) (UniProt P06493); details: at 1 µM
[16] = target: Cyclin-dependent kinase 2 (Homo sapiens) (UniProt P24941); details: at 0.1 µM
[17] = target: Cyclin-dependent kinase 2 (Homo sapiens) (UniProt P24941); details: at 1 µM
[18] = target: Cyclin-dependent kinase 2 (Homo sapiens) (UniProt P24941); details: at 0.1 µM; remark: listed apart in the source
[19] = target: Cyclin-dependent kinase 2 (Homo sapiens) (UniProt P24941); details: at 1 µM; remark: listed apart in the source
[20] = target: CDK3/Cyclin E (Homo sapiens) (UniProt P24864+Q00526); details: at 0.1 µM;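 also: reported percentages are mean inhibition values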
CDK3/Cyclin E (Homo sapiens), sequence (P24864 whole entry, looked up): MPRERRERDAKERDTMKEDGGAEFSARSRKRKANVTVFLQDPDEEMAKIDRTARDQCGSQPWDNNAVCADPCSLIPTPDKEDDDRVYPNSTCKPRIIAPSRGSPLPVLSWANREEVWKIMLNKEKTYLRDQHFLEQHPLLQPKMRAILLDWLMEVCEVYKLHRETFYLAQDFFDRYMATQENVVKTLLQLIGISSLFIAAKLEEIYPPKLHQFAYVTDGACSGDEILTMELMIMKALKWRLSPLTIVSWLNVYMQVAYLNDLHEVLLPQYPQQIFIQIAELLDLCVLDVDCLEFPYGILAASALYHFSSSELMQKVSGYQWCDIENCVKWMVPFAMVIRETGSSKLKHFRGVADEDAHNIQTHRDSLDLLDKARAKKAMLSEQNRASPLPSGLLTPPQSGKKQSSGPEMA
CDK3/Cyclin E (Homo sapiens), sequence (Q00526 whole entry, looked up): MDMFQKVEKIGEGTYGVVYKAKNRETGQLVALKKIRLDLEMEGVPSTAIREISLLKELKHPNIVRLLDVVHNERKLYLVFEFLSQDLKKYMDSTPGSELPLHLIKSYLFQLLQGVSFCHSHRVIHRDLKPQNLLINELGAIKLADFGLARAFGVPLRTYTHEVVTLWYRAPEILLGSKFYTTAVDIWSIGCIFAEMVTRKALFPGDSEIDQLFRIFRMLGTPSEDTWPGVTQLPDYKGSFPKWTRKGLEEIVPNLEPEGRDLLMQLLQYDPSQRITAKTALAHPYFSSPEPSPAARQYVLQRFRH

Casein kinase I isoform alpha (Homo sapiens), sequence (P48729 2-337 limits assumed): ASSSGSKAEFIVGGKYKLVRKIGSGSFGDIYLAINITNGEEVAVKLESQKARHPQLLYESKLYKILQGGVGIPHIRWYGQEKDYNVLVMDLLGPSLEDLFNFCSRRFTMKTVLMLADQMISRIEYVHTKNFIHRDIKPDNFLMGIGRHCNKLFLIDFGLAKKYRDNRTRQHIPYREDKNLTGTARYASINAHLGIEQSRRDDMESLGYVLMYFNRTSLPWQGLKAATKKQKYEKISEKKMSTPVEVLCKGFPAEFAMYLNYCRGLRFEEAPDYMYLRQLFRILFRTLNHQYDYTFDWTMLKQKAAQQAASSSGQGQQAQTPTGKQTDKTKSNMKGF
Casein kinase I isoform gamma-2 (Homo sapiens), sequence (P78368 whole entry, looked up, canonical isoform): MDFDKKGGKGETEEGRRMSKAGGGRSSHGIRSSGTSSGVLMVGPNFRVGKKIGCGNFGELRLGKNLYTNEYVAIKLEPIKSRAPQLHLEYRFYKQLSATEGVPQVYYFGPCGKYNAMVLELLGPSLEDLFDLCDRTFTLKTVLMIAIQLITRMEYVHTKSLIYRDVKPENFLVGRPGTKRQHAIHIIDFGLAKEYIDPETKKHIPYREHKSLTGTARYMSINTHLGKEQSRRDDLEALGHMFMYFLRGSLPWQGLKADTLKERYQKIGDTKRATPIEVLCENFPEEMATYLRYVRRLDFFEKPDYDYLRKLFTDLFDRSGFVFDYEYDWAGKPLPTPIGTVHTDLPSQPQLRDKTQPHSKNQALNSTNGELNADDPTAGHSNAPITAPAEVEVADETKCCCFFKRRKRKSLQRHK
Cyclin-dependent kinase 1 (Homo sapiens), sequence (P06493 whole entry, looked up): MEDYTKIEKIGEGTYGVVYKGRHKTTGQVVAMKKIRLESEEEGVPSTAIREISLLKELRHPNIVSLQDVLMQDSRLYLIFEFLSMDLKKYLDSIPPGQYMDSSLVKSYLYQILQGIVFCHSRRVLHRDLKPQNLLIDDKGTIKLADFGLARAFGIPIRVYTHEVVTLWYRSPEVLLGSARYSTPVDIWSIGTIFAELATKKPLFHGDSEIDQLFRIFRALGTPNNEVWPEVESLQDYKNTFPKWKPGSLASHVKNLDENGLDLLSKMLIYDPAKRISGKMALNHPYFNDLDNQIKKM
Casein kinase I isoform gamma-3 (Homo sapiens), sequence (Q9Y6M4 whole entry, looked up, canonical isoform): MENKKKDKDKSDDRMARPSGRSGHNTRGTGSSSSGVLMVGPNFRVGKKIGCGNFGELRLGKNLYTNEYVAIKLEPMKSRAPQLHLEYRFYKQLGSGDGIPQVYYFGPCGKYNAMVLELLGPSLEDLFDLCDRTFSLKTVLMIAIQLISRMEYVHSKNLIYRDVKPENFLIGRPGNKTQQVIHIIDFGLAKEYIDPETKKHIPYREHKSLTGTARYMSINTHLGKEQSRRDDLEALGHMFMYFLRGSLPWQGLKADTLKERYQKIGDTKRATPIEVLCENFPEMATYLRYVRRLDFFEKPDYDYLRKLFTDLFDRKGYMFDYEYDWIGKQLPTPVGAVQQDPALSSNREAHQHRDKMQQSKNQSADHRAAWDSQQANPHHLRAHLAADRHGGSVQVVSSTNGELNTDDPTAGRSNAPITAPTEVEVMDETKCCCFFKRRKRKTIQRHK
Casein kinase I isoform gamma-1 (Homo sapiens), sequence (Q9HCP0 whole entry, looked up, canonical isoform): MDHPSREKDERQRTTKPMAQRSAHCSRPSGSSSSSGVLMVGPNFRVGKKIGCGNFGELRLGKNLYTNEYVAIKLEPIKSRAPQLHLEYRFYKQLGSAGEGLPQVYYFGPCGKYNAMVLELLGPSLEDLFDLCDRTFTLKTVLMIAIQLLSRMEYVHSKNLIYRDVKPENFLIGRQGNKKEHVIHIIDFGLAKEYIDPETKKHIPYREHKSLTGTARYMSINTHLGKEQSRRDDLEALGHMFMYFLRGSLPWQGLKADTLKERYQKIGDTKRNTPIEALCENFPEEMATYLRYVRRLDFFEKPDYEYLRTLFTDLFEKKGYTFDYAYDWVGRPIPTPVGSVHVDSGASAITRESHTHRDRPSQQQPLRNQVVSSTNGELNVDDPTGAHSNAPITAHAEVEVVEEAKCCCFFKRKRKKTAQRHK

Molecule c1cnn2ncc(-c3ccnc(NCCCN4CCOCC4)n3)c2c1 has an inhibition [1] of 1.95%, an inhibition [2] of 3.58% and an inhibition [3] of 2.58%. The inhibition [4] was 2.3%, the inhibition [5] was 1.85% and the inhibition [6] was 2.74%. For the same molecule, the inhibition [7] was 16.4%, the inhibition [8] was 3.57% and the inhibition [9] was 4.83%. It also gave an inhibition [10] of 3.07%, an inhibition [11] of 5.14% and an inhibition [12] of 1.77%. For the same molecule, the inhibition [13] was 4.33%, the inhibition [14] was 1.53% and the inhibition [15] was 13.9%. The inhibition [16] was 1.1%, the inhibition [17] was 5.75% and the inhibition [18] was 5.32%. It also gave an inhibition [19] of 5.99% and an inhibition [20] of 0.96%.
CNC(=O)c1sc(-n2cnc3cc(OC)c(OC)cc32)cc1OCc1ccccc1C(F)(F)F was tested, and the inhibition [1] was 4.39%, the inhibition [2] was 1.24% and the inhibition [3] was 1.63%. The inhibition [4] was 1.51%, the inhibition [5] was 1.01% and the inhibition [6] was 0.44%. It also gave an inhibition [7] of 2.65%, an inhibition [8] of 3.33% and an inhibition [9] of 3.86%. It also gave an inhibition [10] of 3.4%, an inhibition [11] of 3.65% and an inhibition [12] of 3.86%. It also gave an inhibition [13] of 4.26%, an inhibition [14] of 0.69% and an inhibition [15] of 2.03%. The inhibition [16] was 0.22%, the inhibition [17] was 1.77% and the inhibition [18] was 2.17%. It also gave an inhibition [19] of 3.8% and an inhibition [20] of 0.35%.
O=C1Nc2ccccc2/C1=C1\CCc2cc(O)ccc21 was tested, and the inhibition [1] was 13%, the inhibition [2] was 3.88% and the inhibition [3] was 6.96%. For the same molecule, the inhibition [4] was 1.83%, the inhibition [5] was 2.14% and the inhibition [6] was 4.95%. For the same molecule, the inhibition [7] was 9.64%, the inhibition [8] was 5% and the inhibition [9] was 6.41%. For the same molecule, the inhibition [10] was 3.27%, the inhibition [11] was 8.01% and the inhibition [12] was 4.01%. It also gave an inhibition [13] of 6.11%, an inhibition [14] of 1.03% and an inhibition [15] of 3.82%. The inhibition [16] was 3.01%, the inhibition [17] was 5.49% and the inhibition [18] was 5.72%. The inhibition [19] was 10.6% and the inhibition [20] was 4.58%.
For COc1cc(Nc2ncc(-c3ccccc3)o2)cc(OC)c1, the inhibition [1] was 4.2%, the inhibition [2] was 4.25% and the inhibition [3] was 4.53%. For the same molecule, the inhibition [4] was 2.32%, the inhibition [5] was 2.49% and the inhibition [6] was 4.52%. The inhibition [7] was 3.47%, the inhibition [8] was 4.39% and the inhibition [9] was 4.78%. For the same molecule, the inhibition [10] was 4.11%, the inhibition [11] was 5.36% and the inhibition [12] was 5.09%. It also gave an inhibition [13] of 3.43%, an inhibition [14] of 0.36% and an inhibition [15] of 4.4%. The inhibition [16] was 1.87%, the inhibition [17] was 12.7% and the inhibition [18] was 3.39%. The inhibition [19] was 15.1% and the inhibition [20] was -1.04%.
With CS(=O)(=O)CCNCc1ccoc1-c1ccc2ncnc(Nc3ccc(OCc4ccccc4)cc3)c2c1 the inhibition [1] was -2.25%, the inhibition [2] was 0.51% and the inhibition [3] was 0.84%. The inhibition [4] was 1.17%, the inhibition [5] was 0.75% and the inhibition [6] was 1.49%. For the same molecule, the inhibition [7] was -0.39%, the inhibition [8] was 0.5% and the inhibition [9] was 1.25%. For the same molecule, the inhibition [10] was 0.24%, the inhibition [11] was 0.93% and the inhibition [12] was 1.14%. It also gave an inhibition [13] of 0.44%, an inhibition [14] of -0.72% and an inhibition [15] of 1.35%. For the same molecule, the inhibition [16] was 1.48%, the inhibition [17] was 3.32% and the inhibition [18] was 1.98%. It also gave an inhibition [19] of 3.45% and an inhibition [20] of -1.56%.
For CS(=O)(=O)Nc1ccc(-c2cc(-c3ccccc3)cc(C(N)=O)c2N)cc1, the inhibition [1] was 2.08%, the inhibition [2] was 2.3% and the inhibition [3] was 2.85%. For the same molecule, the inhibition [4] was 0.46%, the inhibition [5] was 1.61% and the inhibition [6] was 0.02%. It also gave an inhibition [7] of 2.47%, an inhibition [8] of 0.73% and an inhibition [9] of 0.84%. The inhibition [10] was 0.2%, the inhibition [11] was 0.9% and the inhibition [12] was 2.42%. The inhibition [13] was 0.43%, the inhibition [14] was 0.06% and the inhibition [15] was -0.25%. The inhibition [16] was 0.21%, the inhibition [17] was 1.06% and the inhibition [18] was 0.2%. For the same molecule, the inhibition [19] was 1.37% and the inhibition [20] was -0.04%.
For N#Cc1cccc(Nc2ncc(-c3ccccc3)o2)c1, the inhibition [1] was 3.86%, the inhibition [2] was 3.9% and the inhibition [3] was 5.55%. It also gave an inhibition [4] of 2.41%, an inhibition [5] of 4.88% and an inhibition [6] of 1.55%. It also gave an inhibition [7] of 0.38%, an inhibition [8] of 1.61% and an inhibition [9] of 3.03%. The inhibition [10] was 1.82%, the inhibition [11] was 2.13% and the inhibition [12] was 1.94%. For the same molecule, the inhibition [13] was 4.11%, the inhibition [14] was 2.78% and the inhibition [15] was 17.1%. It also gave an inhibition [16] of 6.59%, an inhibition [17] of 44.4% and an inhibition [18] of 7.57%. It also gave an inhibition [19] of 40.1% and an inhibition [20] of 10.1%.
O=C(O[C@H]1CN[C@H](C#Cc2cc3ncnc(Nc4ccc5c(ccn5Cc5cc(F)ccc5F)c4)c3s2)C1)N1CCOCC1 gave an inhibition [1] of 2.11%, an inhibition [2] of 3.63% and an inhibition [3] of 4.15%. The inhibition [4] was 2.52%, the inhibition [5] was 1.57% and the inhibition [6] was 2.93%. It also gave an inhibition [7] of 5.4%, an inhibition [8] of 4.17% and an inhibition [9] of 5.41%. It also gave an inhibition [10] of 3.09%, an inhibition [11] of 5.86% and an inhibition [12] of 2.96%. The inhibition [13] was 4.98%, the inhibition [14] was -0.04% and the inhibition [15] was 1.97%. It also gave an inhibition [16] of 1.56%, an inhibition [17] of 4.93% and an inhibition [18] of 3.67%. It also gave an inhibition [19] of 2.07% and an inhibition [20] of 4.08%.
With O=C(Nc1n[nH]c2nnc(-c3cccnc3)cc12)C1CC1 the inhibition [1] was 1.3%, the inhibition [2] was 0.18% and the inhibition [3] was 1.92%. The inhibition [4] was -0.11%, the inhibition [5] was 0.95% and the inhibition [6] was -0.76%. The inhibition [7] was -2.19%, the inhibition [8] was -0.63% and the inhibition [9] was 0.33%. The inhibition [10] was -0.76%, the inhibition [11] was -0.48% and the inhibition [12] was -0.12%. The inhibition [13] was 0.24%, the inhibition [14] was 33.3% and the inhibition [15] was 72.5%. For the same molecule, the inhibition [16] was 65.5%, the inhibition [17] was 91.2% and the inhibition [18] was 38.9%. It also gave an inhibition [19] of 75.3% and an inhibition [20] of 35.9%.
